The source made the active and inactive calls. The call rests on the fitted dose curve; in most records, active means well fitted curve in the direction sought with a large enough effect in the repeat runs; inconclusive means weak or mixed curves; inactive means flat fitted curve, though single readings scatter.
Test: qHTS assay to test for compound auto fluorescence at 590 nm (red) in HepG2 cell free culture (AID 720684)
Conditions: cell-free medium autofluorescence, red 540/590 nm; series mostly up to 91.3 µM; fluorescence, % of Rose Bengal: at the top concentration
Source text: U.S. Tox21 Program National Center for Advancing Translational Sciences [NCATS] NIH Chemical Genomics Center [NCGC] U.S. Environmental Protection Agency [EPA] National Institutes of Environmental Health Sciences [NIEHS] National Toxicology Program [NTP] U.S. Food and Drug Administration [FDA] Tox21 Assay Overview: Compound auto fluorescence often interferes with screening of the compound library against various biological targets and signaling pathways. Some of these compounds may have fluorophoric properties. Such properties may interfere with the assay outputs resulting in false positives and/or negatives. To decrease such complications and ensure the compound activities are relevant in terms of biological response, the Tox21 10K compound library was screened for auto fluorescence. From the fluorophores used as reporter signals in our screening assays, the auto fluorescence equivalencies of compounds against three fluorophores have been evaluated: Triamterene, Fluorescein and Rose Bengal sodium for blue, green and red fluorescence, respectively. The fluorescence intensities were measured using Excitation/Emission wavelengths at 405/460nm, 485/535nm and 540/590nm for blue, green and red labels, respectively. This assay includes the red fluorescence data.
Tox21 Assay Protocol Summary: 5 uL of culture medium (MEM containing 10% FBS) per well was dispensed into black wall/clear bottom 1536-well plates using a Multidrop Combi Dispenser (ThermoFisher Scientific, Waltham, MA). After 23 nL compound or DMSO vehicle was transferred into assay plate by a pintool work station (Kalypsys, San Diego, CA), fluorescence intensities in the assay plates were measured by an Envision (PerkinElmer, Shelton, CT) plate reader using three labels for measuring blue, green and red fluorescence at […] 460, 535 and 590nm respectively.
On the % scale 0 is the no-effect control and ±100 the full control effect.

SMILES | fluorescence, % of Rose Bengal | Potency
C[N+](C)(C)CCOC(=O)CCC(=O)OCC[N+](C)(C)C | 0.136% [at 46 µM] (inactive) | 
O=S(=O)(Oc1ccc(Cl)cc1)c1ccccc1 | -0.198% (inactive) | 
CCOc1ccc(O)cc1 | 0.111% (inactive) | 
Clc1ccc2c(c1)CCc1cccnc1C2=C1CCNCC1 | 0.302% [at 46 µM] (inactive) | 
O=C(OCCc1ccccc1)c1ccccc1 | -0.157% (inactive) | 
CCCn1cnc2c1c(=O)n(CCCCC(C)=O)c(=O)n2C | 0.0177% [at 46 µM] (inactive) | 
O=[N+]([O-])c1ccc(NCCO)c(OCCO)c1 | 0.0005% (inactive) | 
NCC(=O)O | 0.0816% [at 46 µM] (inactive) | 
Cc1cc(C(=O)O)ccc1[N+](=O)[O-] | -0.0175% (inactive) | 
CC/C=C\CCOC(=O)CC | -0.0793% (inactive) | 
CC(C)Nc1ccc(NC(C)C)c2c1C(=O)c1ccccc1C2=O | -0.0069% [at 46 µM] (inactive) | 
NCCCN1CCOCC1 | -0.169% (inactive) | 
COc1cc(Cl)ccc1Oc1ccc(Cl)cc1Cl | 0.0984% (inactive) | 
O=C(O)C(S)C(S)C(=O)O (stereo not given) | -0.0161% [at 46 µM] (inactive) | 
C#C[C@]1(O)CC[C@H]2[C@@H]3CCc4cc(OC5CCCC5)ccc4[C@H]3CC[C@@]21C | -0.409% [at 46 µM] (inactive) | 
COc1ccc(C(=O)c2ccc(OC)cc2O)c(O)c1 | 0.18% (inactive) | 
CC1=CCCC(C)(C)C12CCC(C)O2 (stereo not given) | -0.305% (inactive) | 
COc1ccc(S(=O)(=O)N2C(=O)[C@@](c3ccccc3OC)(N3C[C@H](O)C[C@H]3C(=O)N(C)C)c3cc(Cl)ccc32)c(OC)c1 | -0.0183% (inactive) | 
Cn1c(=O)cc(Oc2ccc(F)cc2F)c2cnc(NCC(C)(C)O)nc21 | 0.267% (inactive) | 
CCN(CC)CCOC(=O)C(Cc1cccc2ccccc12)CC1CCCO1 (stereo not given) | 0.633% [at 18.6 µM] (inactive) | 

SMILES | fluorescence, % of Rose Bengal | Potency
CCC(=O)O[C@]1(C(=O)CCl)[C@@H](C)C[C@H]2[C@@H]3CCC4=CC(=O)C=C[C@]4(C)[C@@]3(F)[C@@H](O)C[C@@]21C | 0.103% [at 46 µM] (inactive) | 
C=CC1CC2C=CC1C2 (stereo not given) | 0.0975% (inactive) | 
CC(C)=CCC/C(C)=C/CC/C(C)=C/CO | -0.0788% (inactive) | 
CCCCCC[C@@H](O)C/C=C\CCCCCCCC(=O)OC | 0.188% (inactive) | 
O=C1OC(CN2CCOCC2)CN1/N=C/c1ccc([N+](=O)[O-])o1 (stereo not given) | 0.113% [at 18.6 µM] (inactive) | 
CCCCC(CC)CN1C(=O)C2C3C=CC(C3)C2C1=O (stereo not given) | -0.0617% (inactive) | 
CC(COCCO)OCCO (stereo not given) | -0.153% (inactive) | 
CCO[C@H](Cc1ccc(OCCc2ccc(OS(C)(=O)=O)cc2)cc1)C(=O)O | 0.14% [at 46 µM] (inactive) | 
CN1CCC(N(Cc2cccs2)c2ccccc2)CC1 | -0.294% [at 46 µM] (inactive) | 
CCC(C)O (stereo not given) | -0.047% [at 95.7 µM] (inactive) | 
CC(C)(O)c1ccc(CNC(=O)c2cccnc2Oc2ccc(F)cc2)cc1 | -0.066% (inactive) | 
C=C(C)C(=O)OCCO | 0.274% [at 95.7 µM] (inactive) | 
CCOC(=O)C1=C[C@]2(CC)CCCN3CCc4c(n1c1ccccc41)[C@@H]32 |  | inactive
N=c1ccn2c(n1)O[C@H]1[C@H](O)[C@@H](CO)O[C@H]12 |  | inactive
Nc1ccc(S(=O)(=O)Nc2ccccc2)cc1 | 0.0192% [at 46 µM] (inactive) | 
OCCNCc1ccccc1 | -0.0191% (inactive) | 
O=C(O)C1(C(=O)Nc2ccc(Cl)cc2Cl)CC1 | 0.0213% (inactive) | 
C[N+]1(CC2COC(c3ccccc3)(C3CCCCC3)O2)CCCCC1 (stereo not given) | -0.186% [at 46 µM] (inactive) | 
Cc1cccc(C)c1OCC(=O)N[C@@H](Cc1ccccc1)[C@@H](O)C[C@H](Cc1ccccc1)NC(=O)[C@H](C(C)C)N1CCCNC1=O | -0.0738% [at 46 µM] (inactive) | 
COc1cc(C(=O)OCCCN2CCCN(CCCOC(=O)c3cc(OC)c(OC)c(OC)c3)CC2)cc(OC)c1OC | -0.336% [at 46 µM] (inactive) | 

— PubChem BioAssay (Tox21)
